Assay results taken from PMC7862700, “An all-to-all approach to the identification of sequence-specific readers for epigenetic DNA modifications on cytosine”.

How the values were obtained:
Assay in all cases: DAPPL (digital affinity profiling via proximity ligation, sequencing); 10 mM Tris-HCl pH 7.5, 50 mM NaCl, 1 mM DTT, 4% glycerol, room temperature, 30 min; GST-TFs on glutathione beads, 16-mer random dsDNA library, 0.1% formaldehyde crosslink after washing; high values mean tight binding
Conditions in all cases: protein: recombinant; tags: N-terminal GST; dsDNA, one strand shown
[1] = target: T1, FLI1 (Homo sapiens, UniProt Q01543 1-452)
T1 sequence: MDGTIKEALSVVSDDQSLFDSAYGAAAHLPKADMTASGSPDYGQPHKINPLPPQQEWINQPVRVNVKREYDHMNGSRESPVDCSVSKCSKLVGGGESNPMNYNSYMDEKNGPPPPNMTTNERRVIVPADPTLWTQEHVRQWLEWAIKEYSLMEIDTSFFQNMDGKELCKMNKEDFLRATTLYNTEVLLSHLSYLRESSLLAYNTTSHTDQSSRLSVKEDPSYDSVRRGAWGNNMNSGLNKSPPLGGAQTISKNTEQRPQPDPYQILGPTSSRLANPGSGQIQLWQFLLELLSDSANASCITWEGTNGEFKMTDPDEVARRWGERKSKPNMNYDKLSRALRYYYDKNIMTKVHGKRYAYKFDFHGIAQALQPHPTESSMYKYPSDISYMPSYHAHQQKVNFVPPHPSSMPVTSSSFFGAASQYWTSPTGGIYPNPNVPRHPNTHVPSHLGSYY
Outline: (§1)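 Binding signal is given per hexamer as its read frequency for a factor divided by its frequency in the tag-only sample. GST-fused human transcription factors were expressed in yeast, captured on glutathione beads, barcoded with DNA and pooled with that sample, then incubated with 200 nmole of a 16-mer random double-stranded DNA library in Tris/NaCl/DTT/glycerol buffer for 30 min at room temperature. The pools were then washed, crosslinked, proximity-ligated, amplified by PCR and sequenced on an Illumina NextSeq500.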

[2] = target: T2, ELK1 (Homo sapiens, UniProt P19419 1-428)
T2 sequence: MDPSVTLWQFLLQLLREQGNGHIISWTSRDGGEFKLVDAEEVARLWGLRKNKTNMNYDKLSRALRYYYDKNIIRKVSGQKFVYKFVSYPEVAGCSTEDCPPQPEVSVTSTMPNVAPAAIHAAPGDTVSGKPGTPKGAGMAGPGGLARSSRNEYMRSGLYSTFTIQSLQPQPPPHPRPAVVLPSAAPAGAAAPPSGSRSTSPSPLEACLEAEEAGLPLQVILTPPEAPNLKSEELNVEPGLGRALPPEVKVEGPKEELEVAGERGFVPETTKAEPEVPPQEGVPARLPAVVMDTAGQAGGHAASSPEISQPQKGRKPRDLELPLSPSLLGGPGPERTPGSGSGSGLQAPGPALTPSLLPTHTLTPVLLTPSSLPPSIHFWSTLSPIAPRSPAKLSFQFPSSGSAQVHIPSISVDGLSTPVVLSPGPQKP
Outline: as §1

[3] = target: T3, GABPA (Homo sapiens, UniProt Q06546 1-454)
T3 sequence: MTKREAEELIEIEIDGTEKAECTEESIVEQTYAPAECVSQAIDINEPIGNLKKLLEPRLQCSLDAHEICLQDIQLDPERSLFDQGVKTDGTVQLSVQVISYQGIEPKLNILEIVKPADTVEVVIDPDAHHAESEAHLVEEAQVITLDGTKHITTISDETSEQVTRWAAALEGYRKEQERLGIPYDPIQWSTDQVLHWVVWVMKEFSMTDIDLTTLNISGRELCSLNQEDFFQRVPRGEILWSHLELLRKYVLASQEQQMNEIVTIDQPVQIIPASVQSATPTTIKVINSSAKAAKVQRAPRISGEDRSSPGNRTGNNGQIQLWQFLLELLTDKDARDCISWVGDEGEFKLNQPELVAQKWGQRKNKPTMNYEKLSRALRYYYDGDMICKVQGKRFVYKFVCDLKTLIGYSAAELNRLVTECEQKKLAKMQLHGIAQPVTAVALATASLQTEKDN
Outline: as §1

[4] = target: T4, ERG (Homo sapiens, UniProt P11308 1-479)
T4 sequence: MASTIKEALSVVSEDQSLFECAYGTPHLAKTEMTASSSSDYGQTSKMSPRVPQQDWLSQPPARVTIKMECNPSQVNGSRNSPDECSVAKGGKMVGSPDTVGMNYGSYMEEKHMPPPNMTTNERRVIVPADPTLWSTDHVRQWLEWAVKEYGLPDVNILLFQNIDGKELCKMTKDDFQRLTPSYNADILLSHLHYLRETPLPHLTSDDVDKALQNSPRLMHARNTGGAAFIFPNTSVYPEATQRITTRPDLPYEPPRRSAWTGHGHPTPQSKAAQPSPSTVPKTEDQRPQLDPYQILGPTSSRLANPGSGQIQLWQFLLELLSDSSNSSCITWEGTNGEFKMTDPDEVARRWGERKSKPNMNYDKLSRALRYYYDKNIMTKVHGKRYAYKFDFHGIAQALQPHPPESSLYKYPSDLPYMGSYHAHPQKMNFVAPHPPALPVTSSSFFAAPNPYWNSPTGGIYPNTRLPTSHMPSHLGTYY
Outline: as §1

[5] = target: ELF1 (Homo sapiens, UniProt P32519 1-619)
Outline: as §1

[6] = target: T5, EHF (Homo sapiens, UniProt Q9NZC4 1-300)
T5 sequence: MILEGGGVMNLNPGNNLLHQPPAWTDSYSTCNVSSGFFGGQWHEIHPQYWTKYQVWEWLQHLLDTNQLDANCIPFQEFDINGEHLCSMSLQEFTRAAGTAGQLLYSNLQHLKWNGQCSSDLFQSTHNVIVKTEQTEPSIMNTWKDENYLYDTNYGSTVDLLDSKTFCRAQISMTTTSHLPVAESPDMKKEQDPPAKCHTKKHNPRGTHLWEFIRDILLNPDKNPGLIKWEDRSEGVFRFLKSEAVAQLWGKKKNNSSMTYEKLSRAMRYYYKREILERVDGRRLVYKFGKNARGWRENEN
Outline: as §1

[7] = target: SPI1 (Homo sapiens, UniProt P17947 1-270)
Outline: as §1

[8] = target: T6, ELK3 (Homo sapiens, UniProt P41970 1-407)
T6 sequence: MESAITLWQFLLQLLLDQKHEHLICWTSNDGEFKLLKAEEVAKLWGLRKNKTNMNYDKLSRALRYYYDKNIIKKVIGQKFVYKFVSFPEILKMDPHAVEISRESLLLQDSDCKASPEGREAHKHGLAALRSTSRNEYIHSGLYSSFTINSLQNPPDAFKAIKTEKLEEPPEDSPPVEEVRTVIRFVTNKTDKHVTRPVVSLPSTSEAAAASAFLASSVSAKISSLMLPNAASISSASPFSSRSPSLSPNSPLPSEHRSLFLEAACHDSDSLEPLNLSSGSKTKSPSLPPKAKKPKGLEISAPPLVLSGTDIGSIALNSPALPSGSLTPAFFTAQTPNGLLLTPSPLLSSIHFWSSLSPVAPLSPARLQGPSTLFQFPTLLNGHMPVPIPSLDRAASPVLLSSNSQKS
Outline: as §1

[9] = target: T7, FEV (Homo sapiens, UniProt Q99581 1-238)
T7 sequence: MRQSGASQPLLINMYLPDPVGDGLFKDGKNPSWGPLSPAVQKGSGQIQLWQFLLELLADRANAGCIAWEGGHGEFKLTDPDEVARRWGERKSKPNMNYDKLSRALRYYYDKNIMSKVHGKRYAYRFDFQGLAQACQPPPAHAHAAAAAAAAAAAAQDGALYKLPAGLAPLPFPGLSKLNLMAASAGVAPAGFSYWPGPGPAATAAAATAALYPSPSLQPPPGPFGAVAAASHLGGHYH
Outline: as §1

[10] = target: ETV5 (Homo sapiens, UniProt P41161 1-510)
Outline: as §1

[11] = target: T8, SPIC (Homo sapiens, UniProt Q8N5J4 1-248)
T8 sequence: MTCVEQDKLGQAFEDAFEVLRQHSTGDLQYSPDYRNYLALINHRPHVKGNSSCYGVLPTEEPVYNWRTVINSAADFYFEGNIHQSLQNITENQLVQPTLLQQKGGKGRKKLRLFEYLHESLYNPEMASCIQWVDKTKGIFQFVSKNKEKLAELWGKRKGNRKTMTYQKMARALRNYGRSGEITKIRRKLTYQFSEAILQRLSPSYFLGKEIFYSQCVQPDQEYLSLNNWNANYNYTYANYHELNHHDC
Outline: as §1

[12] = target: ELF4 (Homo sapiens, UniProt Q99607 1-663)
Outline: as §1

[13] = target: T9, ERF (Homo sapiens, UniProt P50548 1-548)
T9 sequence: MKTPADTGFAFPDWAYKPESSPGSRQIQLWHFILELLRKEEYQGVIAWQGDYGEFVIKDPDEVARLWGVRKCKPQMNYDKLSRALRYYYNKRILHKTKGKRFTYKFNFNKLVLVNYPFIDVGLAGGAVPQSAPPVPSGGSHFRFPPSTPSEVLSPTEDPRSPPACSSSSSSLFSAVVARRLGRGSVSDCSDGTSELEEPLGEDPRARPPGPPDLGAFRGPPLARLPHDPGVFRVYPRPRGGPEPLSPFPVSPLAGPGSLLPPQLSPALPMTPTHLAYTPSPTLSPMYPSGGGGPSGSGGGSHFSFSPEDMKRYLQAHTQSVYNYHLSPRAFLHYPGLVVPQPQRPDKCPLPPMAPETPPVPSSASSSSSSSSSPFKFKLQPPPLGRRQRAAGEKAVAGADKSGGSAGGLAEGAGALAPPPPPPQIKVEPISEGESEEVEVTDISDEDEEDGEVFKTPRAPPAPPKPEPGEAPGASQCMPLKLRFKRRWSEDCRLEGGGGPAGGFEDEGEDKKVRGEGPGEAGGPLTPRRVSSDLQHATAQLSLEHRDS
Outline: as §1

[14] = target: T10, ETS2 (Homo sapiens, UniProt P15036 1-469)
T10 sequence: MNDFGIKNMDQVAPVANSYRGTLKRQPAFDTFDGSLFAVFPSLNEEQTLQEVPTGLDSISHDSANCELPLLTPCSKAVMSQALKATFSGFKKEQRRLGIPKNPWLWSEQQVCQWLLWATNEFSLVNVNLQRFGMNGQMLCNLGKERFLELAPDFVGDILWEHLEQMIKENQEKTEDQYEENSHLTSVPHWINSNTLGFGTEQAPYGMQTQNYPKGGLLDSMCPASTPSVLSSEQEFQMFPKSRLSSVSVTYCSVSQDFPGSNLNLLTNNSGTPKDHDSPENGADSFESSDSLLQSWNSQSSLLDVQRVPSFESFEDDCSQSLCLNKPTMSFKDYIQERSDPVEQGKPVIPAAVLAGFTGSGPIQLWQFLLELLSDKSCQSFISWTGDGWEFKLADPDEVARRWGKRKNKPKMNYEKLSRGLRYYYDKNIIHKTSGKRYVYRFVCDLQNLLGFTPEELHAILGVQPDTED
Outline: as §1

[15] = target: T11, ELF5 (Homo sapiens, UniProt Q9UKW6-2 1-255)
T11 sequence: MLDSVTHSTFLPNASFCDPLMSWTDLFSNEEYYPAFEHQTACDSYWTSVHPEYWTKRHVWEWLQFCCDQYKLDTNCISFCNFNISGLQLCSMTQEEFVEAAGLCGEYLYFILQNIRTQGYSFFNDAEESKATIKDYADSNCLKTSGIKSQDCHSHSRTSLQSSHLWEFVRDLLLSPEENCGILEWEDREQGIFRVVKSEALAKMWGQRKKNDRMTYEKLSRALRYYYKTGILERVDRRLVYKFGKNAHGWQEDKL
Outline: as §1

[16] = target: T12, ETV3 (Homo sapiens, UniProt P41162-2 1-143)
T12 sequence: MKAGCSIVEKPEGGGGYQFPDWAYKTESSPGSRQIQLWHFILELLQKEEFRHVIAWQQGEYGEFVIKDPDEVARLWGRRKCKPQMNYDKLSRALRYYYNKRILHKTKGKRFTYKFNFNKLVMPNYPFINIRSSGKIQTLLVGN
Outline: as §1

[17] = target: ETV6 (Homo sapiens, UniProt P41212 1-452)
Outline: as §1

Sequence of ELF1 (P32519 whole entry): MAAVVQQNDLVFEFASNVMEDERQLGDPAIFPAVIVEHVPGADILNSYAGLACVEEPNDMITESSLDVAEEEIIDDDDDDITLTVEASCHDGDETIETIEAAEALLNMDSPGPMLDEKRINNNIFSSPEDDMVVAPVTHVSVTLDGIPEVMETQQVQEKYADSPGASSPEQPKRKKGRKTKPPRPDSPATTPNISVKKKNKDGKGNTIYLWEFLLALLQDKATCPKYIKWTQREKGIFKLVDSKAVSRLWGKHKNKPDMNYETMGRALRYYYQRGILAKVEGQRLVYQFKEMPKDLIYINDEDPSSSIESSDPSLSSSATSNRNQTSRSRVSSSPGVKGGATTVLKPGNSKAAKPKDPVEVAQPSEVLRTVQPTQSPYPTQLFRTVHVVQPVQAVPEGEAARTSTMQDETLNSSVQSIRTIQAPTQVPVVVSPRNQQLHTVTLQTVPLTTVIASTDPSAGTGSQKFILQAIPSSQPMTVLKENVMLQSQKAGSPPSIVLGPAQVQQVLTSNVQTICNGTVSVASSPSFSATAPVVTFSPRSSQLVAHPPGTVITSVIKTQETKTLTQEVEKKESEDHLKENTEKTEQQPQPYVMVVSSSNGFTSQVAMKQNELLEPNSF
Sequence of ETV5 (P41161 whole entry): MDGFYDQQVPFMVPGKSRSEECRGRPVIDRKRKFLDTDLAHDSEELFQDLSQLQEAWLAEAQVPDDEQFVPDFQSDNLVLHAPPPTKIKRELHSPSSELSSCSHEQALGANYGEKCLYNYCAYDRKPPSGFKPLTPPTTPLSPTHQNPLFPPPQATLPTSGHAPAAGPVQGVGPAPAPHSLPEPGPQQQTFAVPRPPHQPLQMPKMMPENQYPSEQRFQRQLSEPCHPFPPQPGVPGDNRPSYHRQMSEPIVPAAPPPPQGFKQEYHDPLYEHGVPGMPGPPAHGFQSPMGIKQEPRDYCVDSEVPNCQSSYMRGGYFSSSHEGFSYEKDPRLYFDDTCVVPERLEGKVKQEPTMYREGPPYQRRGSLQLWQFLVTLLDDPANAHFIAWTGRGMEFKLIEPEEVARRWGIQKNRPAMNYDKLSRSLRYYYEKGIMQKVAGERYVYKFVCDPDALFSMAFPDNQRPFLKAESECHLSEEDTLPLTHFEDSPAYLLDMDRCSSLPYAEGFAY
Sequence of ETV6 (P41212 whole entry): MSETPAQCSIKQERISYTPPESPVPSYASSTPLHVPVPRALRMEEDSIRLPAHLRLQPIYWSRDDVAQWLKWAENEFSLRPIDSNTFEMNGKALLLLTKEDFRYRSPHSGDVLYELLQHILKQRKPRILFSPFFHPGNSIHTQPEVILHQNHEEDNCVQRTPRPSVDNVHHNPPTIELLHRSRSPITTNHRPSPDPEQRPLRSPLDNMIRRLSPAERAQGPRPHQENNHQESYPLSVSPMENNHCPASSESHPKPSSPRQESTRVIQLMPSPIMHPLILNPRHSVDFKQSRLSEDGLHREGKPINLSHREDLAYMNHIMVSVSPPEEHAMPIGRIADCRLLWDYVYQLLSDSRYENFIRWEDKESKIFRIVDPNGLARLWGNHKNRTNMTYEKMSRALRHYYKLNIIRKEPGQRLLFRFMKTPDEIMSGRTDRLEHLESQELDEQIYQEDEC
Sequence of ELF4 (Q99607 whole entry): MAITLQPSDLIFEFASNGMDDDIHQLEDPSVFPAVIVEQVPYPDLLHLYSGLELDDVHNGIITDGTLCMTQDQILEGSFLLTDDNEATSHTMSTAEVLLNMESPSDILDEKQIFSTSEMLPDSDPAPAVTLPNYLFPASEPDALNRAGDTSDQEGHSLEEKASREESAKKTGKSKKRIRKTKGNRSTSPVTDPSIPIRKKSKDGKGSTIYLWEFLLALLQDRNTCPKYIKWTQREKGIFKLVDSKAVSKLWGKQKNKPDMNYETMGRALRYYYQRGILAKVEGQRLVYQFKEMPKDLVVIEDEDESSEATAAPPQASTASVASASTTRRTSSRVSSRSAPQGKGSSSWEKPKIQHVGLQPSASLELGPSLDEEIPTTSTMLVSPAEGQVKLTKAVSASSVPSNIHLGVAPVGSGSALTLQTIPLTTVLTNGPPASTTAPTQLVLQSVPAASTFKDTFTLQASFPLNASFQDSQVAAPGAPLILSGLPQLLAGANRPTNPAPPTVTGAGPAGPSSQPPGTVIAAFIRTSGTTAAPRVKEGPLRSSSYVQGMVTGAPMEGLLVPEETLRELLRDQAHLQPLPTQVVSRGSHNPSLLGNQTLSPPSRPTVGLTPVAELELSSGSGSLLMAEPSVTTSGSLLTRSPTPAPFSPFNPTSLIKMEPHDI

For CCATGC, the binding signal [1] was 1.04 fold enrichment (6-mer frequency, TF over GST control), the binding signal [2] was 1.1 fold enrichment (6-mer frequency, TF over GST control) and the binding signal [3] was 1.09 fold enrichment (6-mer frequency, TF over GST control). For the same sequence, the binding signal [4] was 1.09 fold enrichment (6-mer frequency, TF over GST control), the binding signal [5] was 1.13 fold enrichment (6-mer frequency, TF over GST control) and the binding signal [6] was 1.15 fold enrichment (6-mer frequency, TF over GST control). For the same sequence, the binding signal [7] was 1.01 fold enrichment (6-mer frequency, TF over GST control), the binding signal [8] was 1.04 fold enrichment (6-mer frequency, TF over GST control) and the binding signal [9] was 1.1 fold enrichment (6-mer frequency, TF over GST control). The binding signal [10] was 1.11 fold enrichment (6-mer frequency, TF over GST control), the binding signal [11] was 1 fold enrichment (6-mer frequency, TF over GST control) and the binding signal [12] was 1.08 fold enrichment (6-mer frequency, TF over GST control). The binding signal [13] was 1.01 fold enrichment (6-mer frequency, TF over GST control), the binding signal [14] was 1.03 fold enrichment (6-mer frequency, TF over GST control) and the binding signal [15] was 1.03 fold enrichment (6-mer frequency, TF over GST control). The binding signal [16] was 1.12 fold enrichment (6-mer frequency, TF over GST control) and the binding signal [17] was 1.12 fold enrichment (6-mer frequency, TF over GST control).
